The source made the active and inactive calls. Rule for the calls: active = hit-call score of the fitted dose curve at least 0.9, where 1 is the maximum; inactive = score below 0.9.

Sequence of human Serotonin Receptor 5-HT6 Agonism, HTR6 (gene 3362) (P50406 whole entry, looked up): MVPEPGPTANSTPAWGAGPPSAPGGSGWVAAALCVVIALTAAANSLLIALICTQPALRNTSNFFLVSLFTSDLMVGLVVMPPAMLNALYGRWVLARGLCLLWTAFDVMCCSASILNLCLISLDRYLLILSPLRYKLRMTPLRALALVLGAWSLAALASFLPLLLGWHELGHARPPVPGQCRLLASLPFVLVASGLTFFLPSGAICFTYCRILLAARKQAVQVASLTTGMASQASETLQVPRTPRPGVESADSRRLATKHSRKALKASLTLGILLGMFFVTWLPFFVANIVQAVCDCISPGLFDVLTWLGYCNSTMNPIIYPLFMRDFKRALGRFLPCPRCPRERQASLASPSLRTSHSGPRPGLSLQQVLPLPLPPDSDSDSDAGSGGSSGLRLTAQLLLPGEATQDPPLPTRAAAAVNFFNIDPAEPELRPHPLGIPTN

For the experiment, the target named is human Serotonin Receptor 5-HT6 Agonism, HTR6 (gene 3362) (UniProt P50406). Kind of experiment: ERF_FR_GPCR_hHTR6: Eurofins (ERF) G Protein-Coupled Receptor (GPCR) Radioligand Binding LeadHunter Assay for human Serotonin Receptor 5-HT6 Agonism. How it is done:
ERF_FR_GPCR_hHTR6 is a biochemical, single-readout assay that uses extracted gene-proteins in a cell-free assay. Measurements were taken 2 hour after chemical dosing in a 96-well plate. See 5-HT6 Human Serotonin GPCR Binding (Agonist Radioligand) Assay, Cerep.ERF_FR_GPCR_hHTR6 is an assay component calculated from the ERF_FR_GPCR_hHTR6 assay. It is designed to measure radioligand binding using a type of binding reporter as detected by scintillation counting with radiometry technology.Data from the assay component ERF_FR_GPCR_hHTR6 was analyzed at the assay endpoint, ERF_FR_GPCR_hHTR6, in the positive analysis fitting direction relative to DMSO as the negative control and baseline of activity. Using a type of binding reporter, gain-of-signal activity can be used to understand changes in binding as they relate to gene HTR6. To generalize the intended target to other relatable targets, this assay endpoint is annotated to the gpcr intended target family, where the subfamily is serotonin.
Human cells are incubated for 120 minutes at 37 C with [3H]LSD ligand (2 nM) and serotonin as control inhibitor. Test Sample Requirements: Minimum for 1) Screen: 60 ul of 10 mM stock -OR- 1 mg (pre-weighed) for 10 uM final testing. 2) Dose Response: 90 ul of 10 mM stock -OR- 1 mg (pre-weighed) for a top concentration at 10 uM.
Usually AC50 stands for the midpoint of the concentration-response curve, whichever way the signal moves. `O=C(/C=C/c1ccc(O)cc1)CC(=O)/C=C/c1ccc(O)cc1`: the AC50 is 2700 nM (active).

The values are drawn from PubChem BioAssay AID2284161 (EPA ToxCast).
